A selection: hits, their analogues and other compounds. The true share with any hit is near 2.9%.
pPAFAH inh: pPAFAH enzyme inhibitors, primary screen, biochemical, fluorescence polarization, human; inhibition, % at 3.39 µM; recombinant pPAFAH, FP-rhodamine probe fluorescence polarization; Platelet-activating factor acetylhydrolase (Homo sapiens), Q13093; 330,000 compounds, 1.5% hits;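 active means inhibition above the mean inhibition across the screen plus 3 SD, cut at about 25% in these data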;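 further: inhibitors block binding of the rhodamine activity-based probe so polarization drops; 0% = enzyme with DMSO and 100% = wells lacking pPAFAH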
Target sequence (Q13093 whole entry, looked up): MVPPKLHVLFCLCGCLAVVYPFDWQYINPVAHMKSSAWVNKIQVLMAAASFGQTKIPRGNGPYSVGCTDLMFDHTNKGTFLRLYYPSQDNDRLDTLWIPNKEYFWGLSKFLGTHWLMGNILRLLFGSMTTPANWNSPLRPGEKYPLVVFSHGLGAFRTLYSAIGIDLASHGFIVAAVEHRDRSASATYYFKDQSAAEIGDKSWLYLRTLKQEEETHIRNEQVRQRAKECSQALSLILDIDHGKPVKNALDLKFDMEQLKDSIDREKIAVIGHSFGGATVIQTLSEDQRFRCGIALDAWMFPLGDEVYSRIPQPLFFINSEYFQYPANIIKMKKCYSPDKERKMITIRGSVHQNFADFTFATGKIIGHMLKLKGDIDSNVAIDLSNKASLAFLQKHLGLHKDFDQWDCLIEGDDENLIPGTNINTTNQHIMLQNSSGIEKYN
PAFAH1B3 FP inh: PAFAH1B3 enzyme inhibitors, primary screen, biochemical, fluorescence polarization, human; Platelet-activating factor acetylhydrolase IB subunit alpha1 (Homo sapiens), Q15102; recombinant PAFAH1B3, FP-rhodamine probe; inhibition, % at 3.39 µM; 340,000 compounds, 0.28% hits; AID 492972, 2010;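 active means inhibition above the screen-wide average of all tested compounds plus 3 SD, cut at about 25% in these data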;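 further: 0% = enzyme with DMSO only and 100% = wells lacking PAFAH1B3 protein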
PAFAH2 inh: PAFAH2 enzyme inhibitors, primary screen, biochemical, fluorescence polarization, human; Platelet-activating factor acetylhydrolase 2, cytoplasmic (Homo sapiens), Q99487; recombinant PAFAH2, FP-rhodamine activity probe; inhibition, % at 3.39 µM; 340,000 compounds, 0.99% hits; AID 492956, 2010;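 active means inhibition above the mean over all tested compounds plus 3 SD, cut at about 30% in these data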;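 further: inhibitors block probe labeling of enzyme so polarization drops; 0% = enzyme with DMSO and 100% = wells lacking PAFAH2 protein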
EBNA-1 inhibitor: EBNA-1 DNA-binding inhibitors, primary screen, biochemical, fluorescence polarization; inhibition, % at 14.8 µM; 300,000 compounds, 0.34% hits; AID 1950, 2009; in the data active means inhibition above about 28%
ZTA DNA inh: counter-screen for EBNA-1 inhibitors: inhibitors of Epstein-Barr virus ZTA | P03206 | ZTA-DNA binding, fluorescence polarization | inhibition, % at 11 µM | 320,000 compounds, 0.15% hits | AID 2234; in the data active means inhibition above about 33%
PAFAH1B2 FP inh: PAFAH1B2 enzyme inhibitors, primary screen, biochemical, fluorescence polarization, human. 340,000 compounds, 1.2% hits. recombinant PAFAH1B2, FP-rhodamine activity probe. inhibition, % at 3.39 µM;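 active means inhibition above the mean of all tested compounds plus 3 SD, cut at about 24% in these data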;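 further: 0% = enzyme with DMSO and 100% = wells lacking PAFAH1B2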
EBNA-1 inh conf: EBNA-1 DNA-binding inhibitors, retest, confirmation, biochemical, fluorescence polarization, triplicate. shares compounds with EBNA-1 inhibitor. inhibition, % at 14.8 µM. Recombinant EBNA-1 DBD, Cy5-DNA fluorescence polarization. 830 compounds, 35% hits. AID 2292, 2010;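 active means mean inhibition across replicates above a set limit taken from the earlier primary screen, cut at about 28% in these data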;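 further: plate controls were EBNA-1 protein with DMSO for no effect and wells lacking EBNA-1 for full effect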
ZTA DNA inh trip: EBV Zta DNA binding inhibitors, counter-screen for EBNA-1 inhibitor project, biochemical, fluorescence polarization, triplicate; 830 tested, under 10 active; inhibition, % at 11.1 µM; Zta-ZRE DNA binding, Cy5 fluorescence polarization; AID 2328, 2010; shares compounds with EBNA-1 inhibitor;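 active means mean inhibition over triplicates above a set limit taken from the primary EBNA-1 screen, cut at about 37% in these data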;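 further: purified full length Zta protein with Cy5 labeled ZRE DNA probe; 0% = Zta with DMSO and 100% = wells lacking Zta protein; inhibitors lower polarization by freeing the labeled DNA probe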
Active calls of the source: *; . = no result given; + = active, no number.

SMILES | pPAFAH inh | PAFAH1B3 FP inh | PAFAH2 inh | EBNA-1 inhibitor | ZTA DNA inh | PAFAH1B2 FP inh | EBNA-1 inh conf | ZTA DNA inh trip
O=C(c1cccc(S(=O)(=O)NCc2ccccc2)c1)N1CCCCC1 | 1 | 6 | -3 | 1 | -10 | 8 | . | .
COCCCNC(=O)c1ccc(Cn2c(=O)c3ccccc3n(Cc3ccccc3C#N)c2=O)cc1 | -1 | -3 | -18 | 33* | 6 | -6 | 11 | 1
CC1CC(C)CN(C(=O)c2cccc(S(=O)(=O)Nc3cc(C(F)(F)F)ccc3Cl)c2)C1 (centres undefined) | 4 | 6 | 11 | 30* | 10 | 16 | 2 | -6
COc1ccc(C(=O)COC(=O)c2ccc(NC(=O)c3ccccc3)cc2)cc1 | 4 | -16 | -18 | 29* | 13 | -6 | -9 | 7
COC(=O)c1cn(NC(=O)Cc2ccc(Cl)c(Cl)c2)c(=O)c2ccccc12 | -1 | 4 | -3 | 44* | -4 | -2 | 25 | -8
Cc1cccc(NC(=O)CN2C(=O)S/C(=C\c3cc(C)n(C)c3C)C2=O)c1 | 6 | -2 | -2 | 30* | 15 | -1 | 10 | -7
O=C(NCCCCCCNC(=O)c1ccc(Br)s1)c1ccc(Br)s1 | 3 | -1 | 7 | 53* | 10 | 5 | 26 | 7
COC(=O)c1ccc(/C=C/C(=O)OCC(=O)Nc2ncc(Cl)cc2Cl)cc1 | -3 | 4 | 29 | . | -5 | 6 | . | .
Cc1ccccc1-n1nc(C)c(N=O)c1N | 1 | 7 | 3 | -2 | -3 | 1 | . | .
Cc1cc(C)n(-c2ccc(Cl)c(C(=O)OCC(N)=O)n2)n1 | 2 | 3 | -3 | 36* | 10 | -2 | 12 | 7
Cc1ccc(C)c(NC(=O)Cn2nc(-c3ccccc3)nc2-c2ccccc2)c1 | 3 | 3 | -3 | 50* | 11 | -1 | 24 | -1
Cn1c(N)c(C(=O)COC(=O)c2ccccc2C(=O)c2ccccc2)c(=O)n(C)c1=O | -7 | 3 | 10 | . | 3 | 3 | . | .
Cc1cc(Br)ccc1NC(=O)C1C2CCC(O2)C1C(=O)O (centres undefined) | 1 | 6 | 4 | -4 | -6 | 1 | . | .
CNC(=O)COC(=O)c1[nH]c(C)c(C(C)=O)c1C | 0 | 0 | 4 | -1 | 4 | -1 | . | .
Cc1c(C(=O)Nc2ccc(S(N)(=O)=O)cc2)oc2ccc(Cl)cc12 | -2 | 3 | -1 | -16 | 0 | -2 | . | .
COc1ccc(C(=O)CCc2ccccc2)c(O)c1 | 3 | 2 | 0 | 9 | -7 | 8 | . | .
CCN(CC(=O)NCC1CCCO1)S(=O)(=O)c1ccc2ccccc2c1 (centres undefined) | 0 | -7 | 2 | -13 | -5 | 7 | . | .
COc1cccc(Cn2c(=S)[nH]c3ccc(N4CCOCC4)cc3c2=O)c1 | 20 | -7 | 3 | 29* | -4 | -2 | 8 | -11
Cc1cccc(C)c1-n1cccc1/C=C1/C(=N)N2C(=NC1=O)SN=C2S(C)(=O)=O | -43 | -4 | -11 | 9 | 16 | 2 | . | .
COc1cc(C)ccc1OCc1cc(C(=O)N2CCC(c3ccc(F)cc3)C2)no1 (centres undefined) | 0 | 9 | -13 | 31* | -1 | -3 | 2 | 15
COC(=O)c1ccc(Cn2cnc3c(cnn3-c3ccc(Cl)cc3)c2=O)o1 | -1 | 0 | -2 | 46* | -7 | 5 | 7 | -8

Screening results: PubChem BioAssay, The Scripps Research Institute Molecular Screening Center
